Common to all, as to test: MAPPIT interaction score (arbitrary units); higher = stronger binary interaction signal, active = hit call of the paper
In one assay the target is PGRP-LE. Conditions: MAPPIT configuration: N-N; pair source set: Curagen_low_conf;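 active = MAPPIT score above the 99th percentile of random reference set scores in the same batch; inactive = at or below it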.
The target in a further assay is PGRP-LC. Conditions: pair source set: Lit-BM-16.
The next assay addresses Pbgd. Conditions: pair source set: RRS.
A further assay has as its target ScpX. Conditions: MAPPIT configuration: N-N; pair source set: Curagen_high_conf.
The target in the next assay is Pak3. Conditions: MAPPIT configuration: N-C; pair source set: RRS.
The target in the next assay is PAN3. Conditions: pair source set: RRS.

± gives the standard deviation of the averaged measurements.
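Also: HEK293T cells with Epo stimulation, STAT-responsive firefly luciferase reporter, fold induction versus unstimulated cells divided by the larger fold induction of two negative controls lacking either bait or prey.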

B1: CG9588 (protein)
chain: MAAGTTTKERLERLINAKKQLEAQINRNGQILAANDNVGMSGPLVDAEGFPRNDIDVYQVRLARQTIICLQNDHKELMNQIQTLLNQYHSEIATTDPELVNRASALDLDSDRSPGGANITDLAPARAIVVVNLVSPDSPAERAGLCAGDAILRFGSINSGNFKGDLAQIGELVRNMQSQNVQLKVKRGEQQLDLILVPKTWSGRGLLGCNIVLPPEAMDH
For B1, the MAPPIT interaction score with PGRP-LE is 0.614 (inactive).

B2: PGRP-LC (protein)
chain: MPFSNETEMSQCSNAKRRVNDPLTGPKNCSTSSTDSGVILNDNVAAFRPEKETKDRGTGEGQFQSKSEEKTESKRISVEHTVNITTENVGKTSSPAVSIRSTTISVVSIDDNAIDSSSIDSDSEAEAEDYTVQKLGHQVTYPPNSSHLRDLNQGLTVISRHVAPGEAAVPPPNPLEAGIVAKQILNGNLAVATPTSPAGGATQGIGSIALTNSTDVTFGDKHFYEGPVTIQQFLIDNRDKWKPGEGPAGGQDNPAFNGGPSTNGSAPGSKHEDPAQTPPICPFLPNTVGRKAVTVTVVFVTLTFLLGIVLATTTNLFGKTLNQSKIRDDDDYRQNIPINSTIDLDNIGGGLILRFVERQQWLAQPPQKEIPDLELPVGLVIALPTNSENCSTQAICVLRVRLLQTYDIESSQKCDIAYNFLIGGDGNVYVGRGWNKMGAHMNNINYDSQSLSFAYIGSFKTIQPSAKQLSVTRLLLERGVKLGKIAPSYRFTASSKLMPSVTDFKADALYASFANWTHWS
As for B2, the MAPPIT interaction score with PGRP-LC (MAPPIT configuration: N-C) is -0.131 (inactive); with PGRP-LC (MAPPIT configuration: N-N), 2.43 ± 0.6.

B3: ref(2)P (protein)
chain: MPEKLLKITYQGAGPQKKINAYLRMPSQNYTILRREIELYLFQERQLPKCDVRTFWIDADKDEIEIVNQNDYEIFLAKCESNMHVQVAPLAPVEEPKATKQEGSSANAEAPSVDDPSNFTIHDAVECDGCGLAPLIGFRYKCVQCSNYDLCQKCELAHKHPEHLMLRMPTNNGPGMVDAWFTGPGLGRRSGRRSRGHCPFQETNQADPAGEPARDSRRERRQARRHAGVLTQFVEMMTNLPLNTTTATAPAEPQKPKAAEQTESPPQAEPTVTAEKAAESEAKPTEPKKVNTDQSVPRTEDPVTTPRSTQPTTPVINLDNISQIVPPEYMSAGIEILNNFSEMFSKIIDTTEGGDSGIFAPSTTPSAENKKPEEQGQSSGQSGASSANQSAVPSAAPSANQSNVPSANQSATPSISGSIPDAQLETEPLNPKPSETTTETEQERRRSDSLDPEWQLIDNAYSANNSNLINLDTTNPTAAPQEPVRDFGQLGELLRQHMNEEARVEQASANTQTAQVDTVSTSTSTTSVTTNSVGTSPAAPDDKRTVPVYHTDESINKSIHAMMAMGFSNEGAWLTQLLESVQGNISAALDVMNVSQNRN
As for B3, the MAPPIT interaction score is -0.0221 (inactive) in the assay with Pbgd (MAPPIT configuration: N-C), 0.0139 (inactive) in the assay with Pbgd (MAPPIT configuration: N-N) and 0.0182 (inactive) with ScpX.

B4: Cyp12e1 (protein)
chain: MLSTQWNANKQISRQIYQLCRGLAQKATAVNLEEAKPYADIPGPSKLQLIRAFLPGGLYKNLPVHEMFLDMNRQYGSIFRMPSVAGTDLVLTMNPQDYEVIFRNEGQYPYRRSFEVMDYFKRVHRREVFDGYDGLTSGNGPAWGKMRTAVNPILLQPRNAKLYMTNLVQVSDEFLERIRIIRDPVTQEMPDDFAVDIRHLVIESICSVALNTHLGLLGEQRNNKDIQKLVLALQDVVELGFQLDIMPAFWKYLPMPNFKKLMRSLDTITDFCYFHIGNALKRIEEDAKAGTLNEIGLETSLLEKLARFDRQTAVIIAMDLLFAGADPTLVTLGGILFSLSKSPDKQARLLEEIRGILPNKDSSLTIENMRNLPYLRACIKEGIRMYPIGPGTLRRMPHDVVLSGYRVVAGTDVGIAANYQMANMEQFVPKVREFIPERWLRDESNSHLVGETATPFMYLPFGFGPRSCAGKRIVDMMLEIAISRLVRNFKIGFDYPIENAFKAQFFVQPNIPFKFKFIERNE
For B4, in the assay with Pak3, the MAPPIT interaction score is 2.68 (inactive).

B5: Dsp1 (protein)
chain: MEHFHQIQQTIQHYQQQLAAQQQQQVQQQQLQQHQVVVQQNQQQAHQNSSNTTAGVGTQQLFTYKMASSFPNPATTMAQVVATSNAAGTTGYDYRLNMAQAAAAAAVPGSQWWYSAANQGQVDANTAAQLQHQQQQQQQQQQQQQQQHQQQQQMQQQQQQQNVINSASPMSRVKADAKPRGRMTAYAYFVQTCREEHKKKHPDETVIFAEFSRKCAERWKTMVDKEKKRFHEMAEKDKQRYEAEMQNYVPPKGAVVGRGKKRKQIKDPNAPKRSLSAFFWFCNDERNKVKALNPEFGVGDIAKELGRKWSDVDPEVKQKYESMAERDKARYEREMTEYKTSGKIAMSAPSMQASMQAQAQKAALLAAAAQQQHQQLEEQHDDDDGDGDDDENQ
B5: the MAPPIT interaction score is 0.573 (inactive) with PAN3 (MAPPIT configuration: N-C) and 0.707 (inactive) with PAN3 (MAPPIT configuration: N-N).

The values above are taken from the supplement of paper PMC10105736.
